Laboratory results reported in PubChem BioAssay (EPA / NIEHS).
Records with an inconclusive call do not appear. Active and inactive are the calls of the source. The calls were made as follows, unless noted: active = hit-call score of the fitted dose curve at least 0.9, where 1 is the maximum; inconclusive = response in the unintended direction; inactive = score below 0.9.

Key:
[1] = target: Hepatocyte nuclear factor 3-beta (Homo sapiens) (UniProt Q9Y261); assay: ATG_FoxA2_CIS: Attagene CIS-FACTORIAL HepG2 Assay for human Forkhead box A2 (FOXA2) (AID 2282942; active = hit-call score of the fitted dose curve at least 0.9, where 1 is the maximum; inactive = score below 0.9); conditions: HepG2 cis-reporter transcription factor activity, 24 h; actives raise or lower the signal
Procedure, shortened: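 Endogenous transcription factor activity is captured via cis-element-driven reporter transcripts in transfected HepG2. Total RNA taken at 24 h post-dosing; labelled RT-PCR products resolved by capillary electrophoresis. Gain or loss fitted versus DMSO.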

[2] = ATG_RORE_CIS: Attagene CIS-FACTORIAL HepG2 Assay for human RAR-related Orphan Receptor Element (RORE) (AID 2282959; active = hit-call score of the fitted dose curve at least 0.9, where 1 is the maximum; inactive = score below 0.9); conditions: HepG2 Attagene cis-factorial RORE reporter, mRNA; actives raise or lower the signal
Procedure, shortened: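 RORE reporter transcripts reflecting endogenous factor activity were read after 24 h compound exposure of transfected HepG2 cells, using reverse transcription, PCR, fluorescent labelling and capillary electrophoresis sizing. Gain or loss fitted against DMSO.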

[3] = ATG_TGFb_CIS: Attagene CIS-FACTORIAL HepG2 Assay for human Transforming Growth Factor (TGF) (AID 2282967; active = hit-call score of the fitted dose curve at least 0.9, where 1 is the maximum; inactive = score below 0.9); conditions: HepG2 Attagene CIS TGFb reporter, mRNA transcription; actives raise or lower the signal
Procedure, shortened: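 Liver HepG2 line, cis-factorial reporter panel, 24 h dosing. Quantitation: RT-PCR products labeled with 6-FAM, cut with HpaI, resolved by capillary electrophoresis; DMSO-referenced bidirectional analysis.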

[4] = ATG_GAL4_TRANS: Attagene TRANS-FACTORIAL HepG2 Assay for GAL4 (Internal Marker) (AID 2282976); conditions: HepG2 Attagene TRANS GAL4 internal marker reporter
Procedure, shortened: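 RT-PCR/capillary electrophoresis readout of reporter mRNA. HepG2, transient MRTU transfection (GAL4-UAS reporters), 24 h compound exposure. Background-control endpoint, positive direction vs DMSO baseline.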

[5] = target: Hepatocyte nuclear factor 4-alpha (Homo sapiens) (UniProt P41235); assay: ATG_HNF4a_TRANS: Attagene TRANS-FACTORIAL HepG2 Assay for human Hepatocyte Nuclear Factor 4 alpha (HNF4a) (AID 2282982); conditions: HepG2 HNF4a transactivation reporter, mRNA readout
Procedure, shortened: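 In this trans-factorial format, a chimeric HNF4a-GAL4 fusion drives a GAL4-UAS reporter in transfected HepG2 liver cells. After 24 h treatment, reporter mRNA induction is measured by RT-PCR with capillary electrophoresis, relative to DMSO.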

[6] = target: Nuclear receptor subfamily 4 group A member 2 (Homo sapiens) (UniProt P43354); assay: ATG_NURR1_TRANS: Attagene TRANS-FACTORIAL HepG2 Assay for human Nuclear Receptor Related Protein 1 (NURR1) (AID 2282985); conditions: HepG2 Attagene TRANS reporter, mRNA readout
Procedure, shortened: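 Chimeric NR-Gal4 fusion activity measured in HepG2 after 24 h treatment. Reporter transcripts detected by RT-PCR and capillary electrophoresis fluorescence; positive-direction curve fitting against DMSO.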

[7] = target: Nuclear respiratory factor 1 (Homo sapiens) (UniProt Q16656); assay: ATG_NRF1_CIS: Attagene CIS-FACTORIAL HepG2 Assay for human Nuclear Respiratory Factor 1 (NRF1) Orphan Gene (AID 2282987; active = hit-call score of the fitted dose curve at least 0.9, where 1 is the maximum; inactive = score below 0.9); conditions: HepG2 NRF1 cis-element reporter, Attagene multiplex; actives raise or lower the signal
Procedure, shortened: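 Endogenous NRF1-driven reporter transcription in transfected HepG2 cells after 24 h treatment. Readout: RT-PCR products, 6-FAM labelled and resolved by capillary electrophoresis; changes fitted both directions relative to DMSO.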

[8] = ATG_NF_kB_CIS: Attagene CIS-FACTORIAL HepG2 Assay for human Nuclear Factor Kappa B (NF-kB) (AID 2282991; active = hit-call score of the fitted dose curve at least 0.9, where 1 is the maximum; inactive = score below 0.9); conditions: HepG2 Attagene cis-factorial NF-kB reporter mRNA; actives raise or lower the signal
Procedure, shortened: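 Readout is reporter transcript level, gain or loss versus DMSO, measured 24 h post-dose via RT-PCR, fluorescent labelling and capillary electrophoresis. Human HepG2 liver cells carried transiently transfected CIS reporter constructs reflecting endogenous factors.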

[9] = target: human Retinoid X Receptor beta (RXRb), RXRB (gene 6257) (UniProt P28702); assay: ATG_RXRb_TRANS: Attagene TRANS-FACTORIAL HepG2 Assay for human Retinoid X Receptor beta (RXRb) (AID 2283013)
Procedure, shortened: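 Readout is reporter transcript induction after 24 h dosing. It is measured by RT-PCR of total RNA followed by fluorescent capillary electrophoresis. HepG2 liver cells carry transfected multiple reporter units driven by an exogenous RXRb-Gal4 fusion; activity is relative to DMSO.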

[10] = TOX21_p53_BLA_p2_viability: Viability Assessment in the Tox21 HCT-116 p53 Agonism Beta-lactamase Assay, Phase 2 (AID 2283591);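 also: actives lower the ATP signal meaning cytotoxicity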
Procedure, shortened: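 HCT-116 p53-bla cells (4000/well) rested 5 h at 37C, then received compounds in DMSO (217-fold dilution) for 16 h at 37C, 5% CO2. After the CCF4 read, CellTiter-Glo was added; ATP luminescence was read after 30 min at room temperature.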

[11] = target: Cellular tumor antigen p53 (Homo sapiens) (UniProt P04637); assay: TOX21_p53_BLA_p2_ratio: Tox21 HCT-116 p53 Agonism Beta-lactamase Assay, Ratio, Phase 2 (AID 2283592)
Procedure, shortened: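 Readout: blue/green (460/530 nm) FRET emission ratio after 2 h CCF4-AM loading at room temperature, excitation 405 nm. HCT116 p53 bla cells, 16 h compound exposure at 37C, 5% CO2; agonist direction fitted against DMSO baseline.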

[12] = TOX21_p53_BLA_p4_viability: Viability Assessment in the Tox21 HCT-116 p53 Agonism Beta-lactamase Assay, Phase 4 (AID 2283597);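 also: hits lower the luminescence signal meaning cytotoxicity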
Procedure, shortened: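 ATP content by CellTiter-Glo luminescence, 30 min RT, read after the beta-lactamase ratio step. Cells: HCT116, 4000/well, compound added after 5 h, exposure 16 h at 37C. Signal loss = reduced viability.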

[13] = TOX21_p53_BLA_p5_viability: Viability Assessment in the Tox21 HCT-116 p53 Agonism Beta-lactamase Assay, Phase 5 (AID 2283600)
Procedure, shortened: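 ATP luminescence (CellTiter-Glo, 30 min, RT) served as the viability read-out, with loss of signal indicating cytotoxicity. Compounds in DMSO were pinned at a 217-fold dilution onto 4000 cells/well and incubated 16 h, 37C.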

[14] = target: Cellular tumor antigen p53 (Homo sapiens) (UniProt P04637); assay: TOX21_p53_BLA_p4_ratio: Tox21 HCT-116 p53 Agonism Beta-lactamase Assay, Ratio, Phase 4 (AID 2283601)
Procedure, shortened: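 HCT116 cells carrying an inducible beta-lactamase reporter were plated at 4000 cells/well, rested 5 h, then exposed to compounds in DMSO (217-fold dilution) for 16 h at 37C. CCF4-AM substrate was loaded 2 h at room temperature; 460/530 nm emission ratio scored gain-of-signal versus DMSO.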

[15] = target: Retinoic acid receptor RXR-alpha (Homo sapiens) (UniProt P19793); assay: ATG_RXRa_TRANS: Attagene TRANS-FACTORIAL HepG2 Assay for human Retinoid X Receptor alpha (RXRa) (AID 2283012)
Procedure, shortened: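 TRANS format reporting activity of exogenous RXRa-Gal4 chimera in transiently transfected HepG2, 24 h exposure. Reporter transcripts quantified by RT-PCR with capillary electrophoresis, with gain of signal scored relative to DMSO.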

[16] = target: Hepatocyte nuclear factor 6 (Homo sapiens) (UniProt Q9UBC0); assay: ATG_HNF6_CIS: Attagene CIS-FACTORIAL HepG2 Assay for human Hepatocyte Nuclear Factor 6 (HNF6) (AID 2282952; active = hit-call score of the fitted dose curve at least 0.9, where 1 is the maximum; inactive = score below 0.9); conditions: HepG2 Attagene cis-factorial HNF6 reporter transcription; actives raise or lower the signal
Procedure, shortened: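 Readout: fluorescent reporter-transcript fragments resolved by capillary electrophoresis after RT-PCR, reflecting endogenous factor activity in transfected HepG2. Exposure 24 h. Gain or loss of signal fitted bidirectionally against DMSO.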

[17] = ATG_M_32_TRANS: Attagene TRANS-FACTORIAL HepG2 Assay for M32 Transcription Factor (Internal Marker) (AID 2282984); conditions: HepG2 Attagene TRANS M32 internal marker reporter;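 also: transcript level of a background control reporter unit measured by RT-PCR and capillary electrophoresis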
Procedure, shortened: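 After 24 h dosing of transfected HepG2 cells, total RNA was reverse-transcribed, reporter sequences PCR-amplified, 6-FAM labelled by primer extension and HpaI-digested before capillary electrophoresis. Signal increase over DMSO was fitted.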

[18] = target: Cellular tumor antigen p53 (Homo sapiens) (UniProt P04637); assay: TOX21_p53_BLA_p3_ratio: Tox21 HCT-116 p53 Agonism Beta-lactamase Assay, Ratio, Phase 3 (AID 2283596)
Procedure, shortened: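 Cells were seeded at 4000/well, rested 5 h at 37C, then dosed with DMSO compound solutions (217-fold dilution) for 16 h. CCF4-AM substrate was loaded for 2 h at room temperature, and the 460/530 nm emission ratio was fitted for gain of signal versus DMSO.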

[19] = target: human Thyroid Receptor alpha (THRa1), THRA (gene 7067) (UniProt P10827); assay: ATG_THRa1_TRANS: Attagene TRANS-FACTORIAL HepG2 Assay for human Thyroid Receptor alpha (THRa1) (AID 2283014)
Procedure, shortened: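 Transient HepG2 transfection, NR-Gal4 chimera driving GAL4-UAS reporters; 24 h compound exposure; total RNA, oligo(dT) RT, PCR, fluorescent primer extension, capillary electrophoresis. Upward direction vs DMSO control.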

[20] = target: Cellular tumor antigen p53 (Homo sapiens) (UniProt P04637); assay: TOX21_p53_BLA_p5_ratio: Tox21 HCT-116 p53 Agonism Beta-lactamase Assay, Ratio, Phase 5 (AID 2283599)
Procedure, shortened: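 HCT-116 cells carrying a p53-inducible beta-lactamase reporter were seeded at 4000 cells/well and dosed after 5 h with compound in DMSO (217-fold dilution). After 16 h at 37C, CCF4-AM substrate was added for 2 h, and the 460/530 nm emission ratio was scored as gain-of-signal versus DMSO.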

Measured: AC50

Chain of Hepatocyte nuclear factor 6 (Homo sapiens) (Q9UBC0 whole entry, looked up, the tested form may be a part): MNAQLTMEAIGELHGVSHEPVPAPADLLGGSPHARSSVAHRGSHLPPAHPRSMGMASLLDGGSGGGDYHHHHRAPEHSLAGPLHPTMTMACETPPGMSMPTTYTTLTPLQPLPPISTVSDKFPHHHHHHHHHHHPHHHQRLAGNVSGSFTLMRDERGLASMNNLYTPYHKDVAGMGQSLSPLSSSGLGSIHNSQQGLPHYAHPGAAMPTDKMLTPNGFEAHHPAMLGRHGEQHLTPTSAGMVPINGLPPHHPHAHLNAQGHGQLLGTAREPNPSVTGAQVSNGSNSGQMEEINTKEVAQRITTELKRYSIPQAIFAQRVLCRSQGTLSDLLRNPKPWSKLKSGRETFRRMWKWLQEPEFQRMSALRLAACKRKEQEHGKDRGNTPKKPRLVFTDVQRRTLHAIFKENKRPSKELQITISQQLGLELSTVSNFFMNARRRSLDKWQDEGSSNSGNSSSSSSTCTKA
Chain of human Thyroid Receptor alpha (THRa1), THRA (gene 7067) (P10827 whole entry, looked up, the tested form may be a part): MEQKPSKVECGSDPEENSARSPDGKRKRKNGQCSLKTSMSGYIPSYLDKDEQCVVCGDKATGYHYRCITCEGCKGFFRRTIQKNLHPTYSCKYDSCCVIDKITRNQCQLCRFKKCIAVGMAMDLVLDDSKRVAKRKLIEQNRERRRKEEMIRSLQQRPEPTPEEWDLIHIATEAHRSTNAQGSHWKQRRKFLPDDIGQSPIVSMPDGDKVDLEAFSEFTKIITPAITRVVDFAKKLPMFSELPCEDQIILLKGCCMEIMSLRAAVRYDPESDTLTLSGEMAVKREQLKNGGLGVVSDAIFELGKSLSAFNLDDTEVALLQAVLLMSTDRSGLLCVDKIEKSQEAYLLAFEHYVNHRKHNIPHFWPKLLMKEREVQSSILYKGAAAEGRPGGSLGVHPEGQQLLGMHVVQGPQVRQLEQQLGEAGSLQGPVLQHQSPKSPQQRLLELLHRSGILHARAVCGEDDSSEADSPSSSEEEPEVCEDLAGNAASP
Chain of Hepatocyte nuclear factor 3-beta (Homo sapiens) (Q9Y261 whole entry, looked up): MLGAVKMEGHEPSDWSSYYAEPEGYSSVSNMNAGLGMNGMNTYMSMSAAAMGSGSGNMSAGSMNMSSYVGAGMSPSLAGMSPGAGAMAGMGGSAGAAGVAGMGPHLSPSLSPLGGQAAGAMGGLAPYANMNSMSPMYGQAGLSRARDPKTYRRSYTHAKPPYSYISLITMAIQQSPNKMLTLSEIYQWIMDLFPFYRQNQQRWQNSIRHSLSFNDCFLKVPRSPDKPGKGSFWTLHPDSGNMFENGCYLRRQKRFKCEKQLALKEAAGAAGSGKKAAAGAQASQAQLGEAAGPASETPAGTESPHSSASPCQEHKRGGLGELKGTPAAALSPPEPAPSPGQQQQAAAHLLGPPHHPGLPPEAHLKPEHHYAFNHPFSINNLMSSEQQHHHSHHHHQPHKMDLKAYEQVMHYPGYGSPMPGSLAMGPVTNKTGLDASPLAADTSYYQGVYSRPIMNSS
Chain of Retinoic acid receptor RXR-alpha (Homo sapiens) (P19793 whole entry, looked up, the tested form may be a part): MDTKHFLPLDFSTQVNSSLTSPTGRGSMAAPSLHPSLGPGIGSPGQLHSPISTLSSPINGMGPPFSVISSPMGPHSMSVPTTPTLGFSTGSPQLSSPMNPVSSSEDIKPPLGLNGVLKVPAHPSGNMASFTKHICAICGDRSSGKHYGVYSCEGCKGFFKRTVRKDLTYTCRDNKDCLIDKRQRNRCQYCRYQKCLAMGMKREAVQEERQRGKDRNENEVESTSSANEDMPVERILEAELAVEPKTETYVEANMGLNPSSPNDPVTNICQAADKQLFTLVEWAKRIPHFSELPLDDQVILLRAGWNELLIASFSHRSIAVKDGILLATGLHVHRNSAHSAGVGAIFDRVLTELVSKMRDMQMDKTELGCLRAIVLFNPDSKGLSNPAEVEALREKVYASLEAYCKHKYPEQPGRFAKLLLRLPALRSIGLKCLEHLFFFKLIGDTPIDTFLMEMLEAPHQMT
Chain of human Retinoid X Receptor beta (RXRb), RXRB (gene 6257) (P28702 whole entry, looked up, the tested form may be a part): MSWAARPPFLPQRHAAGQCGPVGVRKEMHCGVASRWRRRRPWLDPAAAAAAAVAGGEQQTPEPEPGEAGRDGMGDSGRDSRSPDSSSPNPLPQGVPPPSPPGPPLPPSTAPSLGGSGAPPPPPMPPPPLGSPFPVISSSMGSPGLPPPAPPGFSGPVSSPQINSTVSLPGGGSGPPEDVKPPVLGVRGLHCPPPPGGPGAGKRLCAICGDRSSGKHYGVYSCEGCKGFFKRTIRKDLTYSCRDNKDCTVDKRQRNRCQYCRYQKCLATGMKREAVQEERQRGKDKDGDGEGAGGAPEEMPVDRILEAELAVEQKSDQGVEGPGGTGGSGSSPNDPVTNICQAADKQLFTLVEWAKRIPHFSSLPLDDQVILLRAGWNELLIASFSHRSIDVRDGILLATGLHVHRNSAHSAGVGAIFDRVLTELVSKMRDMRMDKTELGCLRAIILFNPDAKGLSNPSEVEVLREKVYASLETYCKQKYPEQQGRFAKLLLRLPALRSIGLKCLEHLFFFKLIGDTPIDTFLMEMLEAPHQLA
Chain of Nuclear respiratory factor 1 (Homo sapiens) (Q16656 whole entry, looked up): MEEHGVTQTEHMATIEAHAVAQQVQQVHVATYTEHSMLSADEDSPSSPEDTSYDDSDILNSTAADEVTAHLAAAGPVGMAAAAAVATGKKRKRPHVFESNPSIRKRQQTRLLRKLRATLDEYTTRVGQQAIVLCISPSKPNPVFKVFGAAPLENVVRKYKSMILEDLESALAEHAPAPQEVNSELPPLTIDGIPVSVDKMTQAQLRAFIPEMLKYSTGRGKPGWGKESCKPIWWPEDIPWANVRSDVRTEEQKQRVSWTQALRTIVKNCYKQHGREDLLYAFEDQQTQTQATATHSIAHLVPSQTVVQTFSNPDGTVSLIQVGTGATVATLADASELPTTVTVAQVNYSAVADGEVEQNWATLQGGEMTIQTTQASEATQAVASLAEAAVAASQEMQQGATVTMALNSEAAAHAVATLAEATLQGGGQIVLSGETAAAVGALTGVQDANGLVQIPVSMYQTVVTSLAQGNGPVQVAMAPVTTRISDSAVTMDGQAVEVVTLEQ
Chain of Hepatocyte nuclear factor 4-alpha (Homo sapiens) (P41235 whole entry, looked up, the tested form may be a part): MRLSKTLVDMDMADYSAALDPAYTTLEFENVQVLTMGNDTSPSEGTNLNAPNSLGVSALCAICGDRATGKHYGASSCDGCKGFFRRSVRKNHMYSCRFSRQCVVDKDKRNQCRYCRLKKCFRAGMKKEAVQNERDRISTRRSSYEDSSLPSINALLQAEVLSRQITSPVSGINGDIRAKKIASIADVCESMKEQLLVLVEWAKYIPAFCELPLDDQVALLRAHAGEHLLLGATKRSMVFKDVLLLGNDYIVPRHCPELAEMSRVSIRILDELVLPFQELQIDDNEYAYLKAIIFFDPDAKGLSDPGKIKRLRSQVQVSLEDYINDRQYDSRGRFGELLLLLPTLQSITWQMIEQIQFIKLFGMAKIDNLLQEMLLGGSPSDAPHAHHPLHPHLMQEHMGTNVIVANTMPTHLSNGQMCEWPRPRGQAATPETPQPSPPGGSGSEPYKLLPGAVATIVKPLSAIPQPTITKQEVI
Chain of Cellular tumor antigen p53 (Homo sapiens) (P04637 whole entry, looked up): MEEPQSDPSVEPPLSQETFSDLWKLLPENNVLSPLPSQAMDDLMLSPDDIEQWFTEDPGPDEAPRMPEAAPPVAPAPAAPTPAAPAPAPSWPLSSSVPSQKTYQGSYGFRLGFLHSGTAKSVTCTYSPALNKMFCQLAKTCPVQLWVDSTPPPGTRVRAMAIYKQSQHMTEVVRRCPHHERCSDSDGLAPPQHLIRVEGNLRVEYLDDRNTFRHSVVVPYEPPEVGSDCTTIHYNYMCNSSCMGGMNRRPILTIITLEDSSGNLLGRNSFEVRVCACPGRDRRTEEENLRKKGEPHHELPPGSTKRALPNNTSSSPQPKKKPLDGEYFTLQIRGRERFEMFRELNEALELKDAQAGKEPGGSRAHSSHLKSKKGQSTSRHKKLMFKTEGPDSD
Chain of Nuclear receptor subfamily 4 group A member 2 (Homo sapiens) (P43354 whole entry, looked up, the tested form may be a part): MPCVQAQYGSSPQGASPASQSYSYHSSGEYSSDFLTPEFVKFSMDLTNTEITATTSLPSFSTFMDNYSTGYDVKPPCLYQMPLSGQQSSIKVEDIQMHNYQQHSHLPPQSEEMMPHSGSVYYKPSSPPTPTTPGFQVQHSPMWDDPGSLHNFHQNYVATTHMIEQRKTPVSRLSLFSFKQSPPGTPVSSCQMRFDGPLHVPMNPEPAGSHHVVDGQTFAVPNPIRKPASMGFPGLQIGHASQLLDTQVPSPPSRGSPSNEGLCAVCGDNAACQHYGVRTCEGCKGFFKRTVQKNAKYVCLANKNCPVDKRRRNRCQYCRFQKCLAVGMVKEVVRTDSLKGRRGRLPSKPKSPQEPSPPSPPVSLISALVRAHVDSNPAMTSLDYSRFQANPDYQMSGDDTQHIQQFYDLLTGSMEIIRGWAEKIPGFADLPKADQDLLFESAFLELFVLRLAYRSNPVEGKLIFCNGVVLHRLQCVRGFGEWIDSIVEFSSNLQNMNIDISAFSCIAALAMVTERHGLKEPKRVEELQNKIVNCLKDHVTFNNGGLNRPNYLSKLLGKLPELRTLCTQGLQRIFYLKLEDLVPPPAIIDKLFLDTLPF

NC(=O)c1ccc(N)cc1
not listed: [15] | [16] | [17] | [18] | [19] | [20]
inactive: all other assays above

O=C(C1CCCCC1)N1CC(=O)N2CCc3ccccc3C2C1 (stereo not given)
inactive: [2] | [3] | [6] | [7] | [8] | [15] | [9]

CC(=O)Nc1c(I)c(NC(C)=O)c(I)c(C(=O)O)c1I
inactive: [1] | [16] | [2] | [3] | [5] | [6] | [7]

CN(C)CCC(c1ccc(Cl)cc1)c1ccccn1 (stereo not given)
inactive: [2] | [3] | [4] | [17] | [8] | [10] | [18] | [12] | [13]

CCOC(=O)CC(=O)OCC
not listed: [1] | [2] | [3] | [6] | [8] | [9] | [12] | [17]
inactive: all other assays above

Oc1ccc(Oc2ccccc2)cc1
active: [9] 59.2 µM | [11] 45 µM
inactive: [1] | [8] | [15] | [19] | [10] | [18] | [12] | [20] | [14]

CCCCn1cc[n+](C)c1
inactive: [1] | [2] | [5] | [6] | [7] | [15] | [9] | [19]

O=C1NC(=O)[C@@H]2CC=CC[C@H]12
not listed: [6] | [7] | [8] | [11] | [12] | [17]
inactive: all other assays above

O=C(O)Cc1c[nH]c2ccccc12
active: [9] 73.7 µM
not listed: [1] | [3] | [7] | [8] | [16]
inactive: all other assays above

CC(C)(C)C(=O)C(=O)O
inactive: [11] | [20] | [13] | [14]

c1ccc(CNc2ncnc3nc[nH]c23)cc1
inactive: [16] | [2] | [5] | [8] | [15] | [19] | [10] | [12] | [13]
